# Screens as filed in PubChem.
# BRCA1 expr up: increases BRCA1 expression; 380,000 compounds, 1.1% hits; MCF7-BRCA1-FFLuc reporter, luminescence, 48 h; response scale: scaled: vehicle 0%, 10 µM genistein 100%; Potency, µM (highest dose often 46.1 µM), usual class: activators; AID 624202; note: nearly all actives have a fitted effect of over 80% in size
#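 Luminescence from a BRCA1-driven firefly luciferase in MCF7 cells was read after 48 h compound exposure at 37 C. Data normalized against DMSO and a 10microM genistein activation control, then curve-fitted across the titration.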
# NPSR antag: blocks cAMP signaling of the human neuropeptide S receptor; Q6W5P4; CHO-NPSR cells, cAMP TR-FRET, antagonist mode; Potency, µM (top dose mostly 38.3 µM), most hits filed as inhibitors; 220,000 compounds, 1% hits; note: nearly all actives have a fitted effect of over 50% in size
# RXFP1 ag: RXFP1 (human) receptor agonism; 370,000 compounds, 0.3% hits; HEK293T-RXFP1 cAMP TR-FRET, 30 min; response scale: percent of porcine relaxin response, buffer zero; Potency, µM (doses to about 57.5 µM), actives largely listed as activators; Q9HBX9; note: nearly all actives have a fitted effect of over 60% in size
# Target sequence (Q9HBX9 whole entry, looked up): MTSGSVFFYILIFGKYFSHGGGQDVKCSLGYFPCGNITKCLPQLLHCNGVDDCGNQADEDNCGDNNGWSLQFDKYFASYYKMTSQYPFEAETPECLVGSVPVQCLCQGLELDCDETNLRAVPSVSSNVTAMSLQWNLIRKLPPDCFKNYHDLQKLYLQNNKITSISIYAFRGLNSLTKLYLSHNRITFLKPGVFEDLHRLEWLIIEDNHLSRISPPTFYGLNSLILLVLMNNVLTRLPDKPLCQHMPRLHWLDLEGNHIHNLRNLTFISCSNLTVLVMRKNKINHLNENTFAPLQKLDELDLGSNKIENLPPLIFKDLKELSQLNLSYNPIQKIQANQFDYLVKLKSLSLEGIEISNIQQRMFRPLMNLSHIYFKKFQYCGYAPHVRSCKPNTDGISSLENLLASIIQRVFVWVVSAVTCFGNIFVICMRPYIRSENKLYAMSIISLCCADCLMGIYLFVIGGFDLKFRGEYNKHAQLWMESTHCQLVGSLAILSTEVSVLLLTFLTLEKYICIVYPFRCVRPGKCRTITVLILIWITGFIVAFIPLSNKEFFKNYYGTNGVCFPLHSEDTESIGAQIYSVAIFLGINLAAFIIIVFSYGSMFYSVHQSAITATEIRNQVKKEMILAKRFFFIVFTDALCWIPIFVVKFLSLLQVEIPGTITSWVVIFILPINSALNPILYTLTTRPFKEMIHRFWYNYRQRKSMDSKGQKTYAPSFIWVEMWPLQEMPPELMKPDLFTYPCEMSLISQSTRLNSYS
#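 cAMP rise read by TR-FRET after 30 min, 37C compound exposure (up to 58 uM) in RXFP1-transfected HEK293 cells with Ro 20174 present. EC50 from Hill-equation fits, with 29 nM porcine relaxin as 100% and buffer as basal.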
# Giardia kill: Giardia lamblia killing. Giardia lamblia trophozoite viability. activity change, % at 7.66 µM, hits read low. AID 540267. 340,000 compounds, 0.15% hits; in the data active = activity change below about -80%; inconclusive = between about -30% and that limit;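 note: parasites exposed to compound for two days anaerobically before the ATP read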
#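 Trophozoite viability was measured as ATP-dependent luminescence, read 15-30 min after reagent addition. Before that, parasites at 100 cells/well were exposed to compounds for 48 h, anaerobically, at 37 deg C.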
# IL-2 act: activates IL-2 in a cell-based reporter assay; 360,000 compounds, 0.065% hits; IL-2 activation reporter assay, cell-based qHTS; stimulated with anti-CD3/CD4/CD28 beads; in transgenic mouse T cells; AID 652025; activation, % (series mostly up to about 46 µM); in the data active = activation above about 50%; inconclusive = mostly about 30% to 49%
#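 Unstimulated transgenic mouse T cells, 750 per well, received compound and, after 60 minutes, anti-CD3/anti-CD4 bead plus anti-CD28 stimulation. EGFP and DsRed were quantified after 18 hours.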
# RXFP1 antagonist: RXFP1 (human) relaxin receptor antagonism; HEK293-RXFP1, relaxin-stimulated cAMP HTRF, 30 min; active compounds read low; activity change, negative = inhibition, % at 57.5 µM; AID 1259400; 350,000 compounds, 0.59% hits; Q9HBX9;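 active = activity change of -60% or lower, but not beyond a set lower limit; inconclusive = change between -60% and -40%, or beyond the set limit; inactive = change above -40%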
# Hits are given with their value; i = inactive; ? = inconclusive; nt = not tested or not shown. The list is not random: actives were taken first. Their share in the collection is about 1.9%. Unless noted, calls come from the whole dose curve; as a rule, active = well fitted curve in the direction sought with a large enough effect; inconclusive = small, poorly fitted or top-dose-only effect, or another doubt; inactive = no such curve, though single readings can be large; an effect the other way counts as inactive or inconclusive.
SMILES,BRCA1 expr up,NPSR antag,RXFP1 ag,Giardia kill,IL-2 act,RXFP1 antagonist
O=C(COC(=O)CNS(=O)(=O)c1ccc(Br)cc1Cl)NC1CCCC1,i,nt,i,i,i,-93.0
NC(=O)c1cccnc1Nc1cccc([N+](=O)[O-])c1,1.8µM,i,i,i,i,i
Cc1ccc(C(=O)Nc2ccc(SC(F)F)cc2)s1,?,i,i,i,i,-73.4
COc1ccccc1-c1nnc(NC(=O)CSc2nncn2C)s1,10µM,i,i,?,i,i
CC1=C/C(=N\NC(=S)Nc2cccnc2)CC(C)(C)C1,i,1.26µM,i,i,i,i
O=[N+]([O-])c1nn(-c2ccccc2)n(O)c1=NCc1ccc2c(c1)OCO2,i,i,i,i,i,i
Cn1c(/C=C/c2ccc([N+](=O)[O-])o2)nc2ccccc2c1=O,i,10µM,i,?,i,i
O=C(NC1=NCCS1)c1ccc(-c2ccc(Cl)cc2)o1,2.82µM,i,i,i,i,i
NN=C1c2cc(S(=O)(=O)NCCO)ccc2-c2ccc(S(=O)(=O)NCCO)cc21,i,nt,nt,i,nt,nt
Cc1ccccc1-c1csc(N)n1,i,nt,nt,i,i,i
CC1=C(C(N)=O)C(c2cccc(C)c2)n2nc(-c3ccc(Cl)cc3)nc2N1 (configuration not stated),nt,nt,i,nt,nt,-62
COc1ccc(/C=C/c2nc(-c3ccccc3O)n[nH]2)cc1OC,?,i,i,i,i,-100
Nc1c(C(=O)Nc2ccccc2Br)sc2nc(-c3cccs3)ccc12,nt,nt,?,nt,nt,i
CCCCCC1Nc2cc(C(F)(F)F)c(S(N)(=O)=O)cc2S(=O)(=O)N1 (configuration not stated),nt,nt,nt,nt,nt,i
O=C(CN1CCCc2ccccc21)N/N=C/c1c(O)ccc2ccccc12,i,i,i,i,i,-61
CCOC(=O)c1ccc2[nH]c3c(c2c1)CCCC3C(=O)OCC (configuration not stated),i,?,i,i,i,i
CCCCCOc1ccc(CN2CCOCC2)cc1Cl,8.9µM,i,i,i,i,i
CCC(=O)Nc1ccc(C(=O)Cn2ncc(Cl)c(Cl)c2=O)cc1,i,?,i,i,i,i
CC(C)Cc1cc(C(=O)NCc2cccnc2)no1,i,i,i,i,i,i
CC(C)CNC(=O)N1[C@H](c2cccs2)[C@@H](C)C(=O)[C@@H](C)[C@@H]1c1cccs1,nt,nt,i,nt,nt,i
CC(=O)N1CCN(c2ccc(O)cc2)CC1,nt,nt,nt,nt,nt,i
O=S(=O)(c1ccccc1)n1ccc(-c2cnc(-c3ccccc3)s2)n1,7.94µM,?,i,i,i,i
CCN1C(=O)/C(=C/C=C2/SCCN2C)SC1=S,?,i,i,i,i,i
O=C(Cc1ccc(F)cc1)Nc1nc(-c2ccc(F)c(F)c2)cs1,i,nt,i,i,i,-88
CC(OCc1ccccc1)C(NC(=O)OC(C)(C)C)C(=O)NC1COC2CC(n3ccc(=O)[nH]c3=O)OC12 (configuration not stated),nt,nt,nt,i,nt,nt
SMILES,BRCA1 expr up,NPSR antag,RXFP1 ag,Giardia kill,IL-2 act,RXFP1 antagonist
Nc1nc(-c2ccccc2Cl)cs1,10µM,nt,nt,i,i,i
O=c1[nH]cnc2c1c(-c1ccccc1)cn2-c1cccc(Cl)c1,i,nt,i,i,i,-111.9
Cc1[nH]c2ccccc2c1CCN(Cc1cccnc1)C(=S)Nc1ccc(F)cc1,i,7.94µM,i,?,i,nt
Cc1nnc(Sc2cc(NCCCO)c([N+](=O)[O-])c3nonc23)s1,i,?,i,i,i,-68
COc1ccc(CCNC(=O)CC(c2ccccc2)c2cccc(C)c2O)cc1OC (configuration not stated),i,1µM,i,i,i,i
c1ccc(-c2ccc3ccccc3n2)cc1,11µM,nt,nt,i,i,i
Cn1c(CNC(=O)c2ccco2)nnc1SCC(=O)N1CCN(c2ccccc2F)CC1,i,nt,i,i,i,-93.5
CC(C)(C)c1nnc(NC(=O)Nc2ccc(Cl)cc2)s1,i,i,i,i,i,i
CC(C)C(C(=O)Nc1ccncc1)c1ccc(Cl)cc1 (configuration not stated),i,nt,i,i,i,i
CCS(=O)(=O)n1nc(-c2ccc(C)cc2)nc1N,i,i,i,i,i,i
